In PubChem BioAssay AID833 (The Scripps Research Institute Molecular Screening Center, 2007):
Among all 16,000 compounds or so, about 80 (0.5%) were called active. This is one part of a sample in which actives are shown more often than they occur. Cut-off read from the data, not from the text of the source: active = activation above about 15%; inactive = the rest.

biological target: Galanin receptor type 2 (Rattus norvegicus) (UniProt O08726); test: agonists of rat galanin receptor 2 (GALR2) (AID 833); conditions: cell-based GALR2 agonist screen; at 10 µM; stronger effect = higher value
Sequence (O08726 whole entry, looked up): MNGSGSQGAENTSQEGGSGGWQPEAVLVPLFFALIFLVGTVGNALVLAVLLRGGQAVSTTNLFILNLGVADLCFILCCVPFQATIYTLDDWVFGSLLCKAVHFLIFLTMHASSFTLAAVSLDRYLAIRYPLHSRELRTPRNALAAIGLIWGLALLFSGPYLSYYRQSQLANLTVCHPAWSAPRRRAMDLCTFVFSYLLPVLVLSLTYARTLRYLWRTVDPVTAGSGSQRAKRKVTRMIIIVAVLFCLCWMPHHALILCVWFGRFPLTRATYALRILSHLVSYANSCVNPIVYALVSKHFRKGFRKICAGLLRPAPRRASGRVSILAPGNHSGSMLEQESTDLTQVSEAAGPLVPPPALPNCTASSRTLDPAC

activation, inactive:
O=S(=O)(O)c1ncccn1 -6.4%
O=C(CSc1c(F)c(F)c(C(=O)O)c(F)c1F)Nc1cccc(C(F)(F)F)c1 -5.69%
N/C(=N\OC(=O)c1ccc([N+](=O)[O-])o1)c1ccc(OCc2ccc(Cl)cc2)c(Cl)c1 -4.76%
COC(=O)c1c(C)noc1-c1ccno1 -5.48%
O=C(O)CC1(CC(=O)Nc2ccc(N3CCCCC3)cc2)CCCCC1 -3.41%
CN(C)C(=O)Nc1ccc(C(C)(C)C)cc1 -6.41%
O=C1C=C(c2ccccc2)CN(C2CCCCC2)C1=O -2.8%
Cc1onc(C(=O)NN)c1-c1csc(COc2ccccc2)n1 -4.77%
Cc1cc(C)nc(N/C=C(\C#N)S(=O)(=O)c2ccc(Cl)cc2)n1 -7.71%
CC(C)S(=O)(=O)c1cscc1N/C=C(/C#N)C(=O)c1cccs1 -2.65%
O=C(O)c1cc(=O)[nH]c2c(Cl)cc(Cl)cc12 -3.92%
CCOC(=O)c1c(NS(=O)(=O)c2cccc3nsnc23)sc(C)c1C -6.04%
CC(=O)/C(=C\N(C)C)c1ncccc1[N+](=O)[O-] -5.71%
O=C(Nn1cnnc1)c1ccc([N+](=O)[O-])cc1 -2.79%
C=C(C)c1cccc(C(C)(C)NC(=O)CC(C)=O)c1 -4.52%
N#CC(c1cc2ccccc2cn1)c1ccc2c(c1[N+](=O)[O-])C(=O)c1ccccc1C2=O (centres undefined) -8.33%
COc1cc(CCN=Cc2ccccc2O)c([N+](=O)[O-])cc1OC -0.09%
Cc1cc(-c2nc(C(=O)NN3CCCCC3)cs2)no1 -7.49%
O=C1C2C3C=CC(O3)C2C(=O)N1OCc1ccc(OC(F)(F)F)cc1 (centres undefined) -2.8%
CN(NS(=O)(=O)c1ccc(C(F)(F)F)cc1)c1cnn(C)c(=O)c1Cl -5.39%
CNC(=S)Nc1cscc1S(=O)(=O)c1ccc(Cl)cc1 -6.95%
O=C(Oc1ccc(Cl)cc1)c1snnc1-c1ccccc1 -5.24%
Cc1ccc(S(=O)(=O)NNC(=O)c2ccccc2N)cc1 -6.6%
Cc1c(NC(=S)Nc2ccccc2)c(=O)n(-c2ccccc2)n1C -1.67%
CC(C)N(C(=O)c1ccc(-c2ccccc2F)cc1)C(C)C -5.45%
Cc1csc(/N=C/N(C)C)c1C#N -4.03%
COc1ccc2c(c1)CCCC2=Nc1ccccc1C(F)(F)F -6.48%
CCOC(=O)/C=C(/Nc1ccccc1SC)c1ccccc1 -8.09%
O=c1[nH]c2c(=O)[nH]c(=S)[nH]c2nc1/C=C(\O)c1ccccc1 -5.76%
O=C(O)c1ccccc1N/C=C/[N+](=O)[O-] -3.26%
O=C(N[C@@H](Cc1ccc(O)cc1)C(=O)O)OCc1ccccc1 -5.07%
O=C(NC(=O)c1ccno1)Nc1ccccc1Cl -3.51%
O=S(=O)(Cc1nnc(-c2cc(Cl)cc(Cl)c2)o1)c1ccc(Cl)cc1 -1.76%
Cc1cc(CNC(=O)c2cc(C)n(C)n2)no1 4.72%
N/C(=N\O)c1ccc2nonc2c1 -8.97%
O=S(=O)(Oc1ccc(Cl)c(Cl)c1)c1c(Cl)sc(Cl)c1Br -7.23%
Cc1ccc(NC(=O)c2ccccc2NC(=O)c2ccccc2)cc1 -2.58%
CSC(=CC(=O)c1cccs1)SC -10.2%
C#CC(C)(CC)OCC(O)CS(=O)(=O)O (centres undefined) -5.43%
N/C(=N\S(=O)(=O)c1ccc(Cl)cc1)N1CCOCC1 -1.28%
COC(=O)c1ccc(/C=C2\C(=O)Nc3ccccc32)n1-c1ccc(F)cc1 2.14%
O=C(Nc1ccc2c(c1)OCCO2)c1cnccn1 6.11%
Cc1[nH]c2ccccc2c1Sc1ccc(Cl)cc1 -8.87%
CN1CCN(c2ccc(NC(=O)c3ccccc3)cc2)CC1 -7.3%
CCN=C(NCC)Nc1ccc(Cl)cc1 -7.95%
Cc1noc(C)c1C(=O)c1c(C)[nH]n(-c2ccccc2)c1=O -4.7%
Cc1nnsc1-c1nnc(SCC(=O)c2ccc3c(c2)OCO3)n1C1CC1 -3.99%
N/C(=N\OC(=O)Nc1ccccc1)c1ccc(Oc2c(Cl)cncc2Cl)cc1 -6.45%
CCOC(=O)C(=CNNc1ccc(C(=O)O)cc1[N+](=O)[O-])C(=O)OCC -6.55%
N#Cc1ccc(N2CCN(C(=O)c3ccco3)CC2)cc1 -9.07%
COC(=O)c1sccc1NC(=S)Nc1ccc(C)cc1 -4.74%
Cc1cc(Cl)ccc1NC(=S)NNC(=S)Nc1ccc(F)cc1 -1.79%
O=c1c(-c2nc(-c3ccc(C(F)(F)F)cc3)no2)cnc2n1CCS2 -4.47%
O=C1C=C(SCC(=O)c2ccccc2)SC(c2ccc(Cl)cc2)C1 (centres undefined) 6.17%
O=C(O)Cc1csc(NC(=O)CSc2nnnn2-c2ccc(O)cc2)n1 -6.18%
CC(C)(C)NC(=O)NCC(c1ccc[nH]1)C(F)(F)F (centres undefined) -6.65%
Cc1[nH]n(C)c(=O)c1C(=O)c1c(-c2c(Cl)cccc2Cl)noc1C -6.37%
CCOC(=O)Cc1nnc(-c2ccc(Cl)cc2)o1 -7.97%
CN(NC(=O)c1ccc(Cl)s1)c1cnn(-c2cc(Cl)cc(Cl)c2)c(=O)c1Cl -2.83%
Cc1oc(-c2ccc(Cl)cc2)cc1C(=O)O/N=C(\N)Cc1nc2cccnc2n1C1CC1 -4.62%
O=S(=O)(O)Oc1c[nH]c2ccccc12 -7.29%
COc1ccc(NC(=S)Nc2ccc(F)cc2F)c([N+](=O)[O-])c1 -8.62%
Cc1noc(C)c1S(=O)(=O)Nc1cc(C(F)(F)F)ccc1N1CCOCC1 -7.12%
O=C1NCCN1CCNS(=O)(=O)c1cc(Cl)sc1Cl -5.62%
